# Measured values from PubChem BioAssay (NCI).
# The panel holds about 79,000 compounds, 15% with a hit somewhere; the sample as a whole holds those more often. A number with no mark means an inactive call. Active and inactive are the calls of the source. No stated cut-off is given here; in the data, active means growth inhibition above about 70%; inactive means the rest.
# What was measured:
# [1] = NCI Yeast Anticancer Drug Screen. Data for the wt1 strain (AID 149);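 further: 0% = growth of vehicle-treated wt1 cultures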; settings: S. cerevisiae wt1 strain (SPY 50644) growth inhibition, active compounds read high
# In short: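 Measured: growth of wt1 yeast under compound versus vehicle treatment, reported as inhibition.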
# [2] = NCI Yeast Anticancer Drug Screen. Data for the rad50EPP+ strain (AID 151);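 further: 0% = growth of vehicle-treated control cultures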; settings: S. cerevisiae rad50 mutant strain, active compounds read high
# In short: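 Compounds were applied to the rad50EPP+ yeast strain, which bears a defined DNA repair alteration, and growth inhibition was determined relative to vehicle-treated cultures.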
# [3] = NCI Yeast Anticancer Drug Screen. Data for the mgt1 strain (AID 153); settings: S. cerevisiae mgt1 mutant growth inhibition, active compounds read high
# In short: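 Strain: mgt1 yeast, one of a set carrying defined DNA damage repair or cell cycle control alterations. Compound-treated growth compared with vehicle.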
# [4] = NCI Yeast Anticancer Drug Screen. Data for the rad50 strain (AID 155);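 further: 0% = growth of vehicle-only cultures of the same strain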; settings: S. cerevisiae rad50 strain growth inhibition, active compounds read high
# In short: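 Growth of the mutant yeast was measured after compound exposure and referenced to vehicle-treated cultures.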
# [5] = NCI Yeast Anticancer Drug Screen. Data for the mec2-1 strain (AID 157); settings: S. cerevisiae mec2-1 strain, active compounds read high
# In short: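 Strain: mec2-1 (DNA repair/cell cycle alteration). Compound exposure, then growth measured; inhibition expressed relative to vehicle.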
# [6] = NCI Yeast Anticancer Drug Screen. Data for the rad14 strain (AID 159);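 further: 0% = growth of vehicle-treated control cultures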; settings: S. cerevisiae rad14 strain growth inhibition, active compounds read high
# In short: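 Here, inhibition of yeast growth was measured after compound exposure, using a strain with a genetic defect in DNA damage repair and vehicle-treated cultures as the reference.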
# [7] = NCI Yeast Anticancer Drug Screen. Data for the sgs1 mgt1 strain (AID 161);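 further: 0% = growth of cultures given vehicle only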; settings: S. cerevisiae sgs1 mgt1 strain, active compounds read high
# In short: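 Genetically altered yeast, compound exposure, growth inhibition relative to vehicle.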
# [8] = NCI Yeast Anticancer Drug Screen. Data for the CLN2oe strain (AID 163);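 further: 0% = growth of vehicle-only control cultures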; settings: S. cerevisiae CLN2oe strain, active compounds read high
# In short: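 Growth of a genetically modified yeast strain is measured after compound exposure and compared with cultures given vehicle alone.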
# [9] = NCI Yeast Anticancer Drug Screen. Data for the cln2 rad14 strain (AID 165);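 further: 0% = growth equal to vehicle treated cultures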; settings: S. cerevisiae cln2 rad14 strain, active compounds read high
# In short: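 Compounds are applied to the cln2 rad14 yeast strain, and growth is then compared with that of vehicle-treated cultures to give inhibition.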
# [10] = NCI Yeast Anticancer Drug Screen. Data for the bub3 strain (AID 167); settings: S. cerevisiae bub3 mutant strain, active compounds read high
# In short: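 Whole-cell yeast assay. The mutant strain was incubated with compounds, and growth inhibition was determined by comparison with vehicle-treated cells.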
# [11] = NCI Yeast Anticancer Drug Screen. Data for the wt2 strain (AID 169);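 further: 0% = growth of vehicle-treated yeast cultures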; settings: S. cerevisiae wt2 strain growth inhibition, active compounds read high
# In short: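 This strain belongs to a panel of yeast strains with defined genetic alterations in DNA damage repair or cell cycle control. Compounds are applied, and growth inhibition is measured against vehicle-treated cultures.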
# [12] = NCI Yeast Anticancer Drug Screen. Data for the mlh1 strain (AID 171);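 further: 0% = growth of vehicle-treated control cultures of the same strain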; settings: S. cerevisiae mlh1 strain growth inhibition, active compounds read high
# In short: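 Growth of the mutant yeast strain after compound exposure, expressed as inhibition relative to vehicle-only controls.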
# [13] = NCI Yeast Anticancer Drug Screen. Data for the sgs1 strain (AID 173);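 further: 0% = growth of vehicle-only control cultures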; settings: S. cerevisiae sgs1 mutant, active compounds read high
# In short: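 Growth of a yeast strain bearing a defined genetic alteration is measured after compound treatment. Inhibition is expressed relative to vehicle-only controls.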
# [14] = NCI Yeast Anticancer Drug Screen. Data for the mlh1 rad18 strain (AID 175); settings: S. cerevisiae mlh1 rad18 strain growth inhibition, active compounds read high
# In short: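 Read-out is yeast growth inhibition, calculated against vehicle-only controls. The compound was applied to a strain engineered with DNA damage repair alterations.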
# [15] = NCI Yeast Anticancer Drug Screen. Data for the rad18 strain (AID 177); settings: S. cerevisiae rad18 mutant growth inhibition, active compounds read high
# In short: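 Growth of the mutant yeast strain after compound exposure, normalised to vehicle-only cultures.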
# [16] = at 5.0 µM (retest, dose inferred, filed as 0.5)
# [17] = at 50.0 µM (retest, dose inferred, filed as 5.0)
smiles,measurement,setting,value
NC(N)=NS(=O)(=O)c1ccc(Nc2c3ccccc3nc3c(C(=O)NCCO)cccc23)cc1,growth inhibition,[1]; at 1.2 µM,1%
same,growth inhibition,[1]; at 3.7 µM,1%
same,growth inhibition,[1]; at 11.0 µM,2%
same,growth inhibition,[1]; at 33.0 µM,-1%
same,growth inhibition,[1]; at 100.0 µM,5%
same,growth inhibition,[2]; at 1.2 µM,-1%
same,growth inhibition,[2]; at 3.7 µM,-5%
same,growth inhibition,[2]; at 11.0 µM,-5%
same,growth inhibition,[2]; at 33.0 µM,5%
same,growth inhibition,[2]; at 100.0 µM,37%
same,growth inhibition,[3]; at 1.2 µM,-1%
same,growth inhibition,[3]; at 3.7 µM,-4%
same,growth inhibition,[3]; at 11.0 µM,-3%
same,growth inhibition,[3]; at 33.0 µM,12%
same,growth inhibition,[3]; at 100.0 µM,38%
same,growth inhibition,[4]; at 1.2 µM,0%
same,growth inhibition,[4]; at 3.7 µM,0%
same,growth inhibition,[4]; [16],-11%
same,growth inhibition,[4]; at 11.0 µM,3%
same,growth inhibition,[4]; at 33.0 µM,16%
same,growth inhibition,[4]; [17],73% (active)
same,growth inhibition,[4]; at 50.0 µM,69.4%
same,growth inhibition,[4]; at 100.0 µM,73% (active)
same,growth inhibition,[5]; at 1.2 µM,-3%
same,growth inhibition,[5]; at 3.7 µM,0%
same,growth inhibition,[5]; [16],-4%
same,growth inhibition,[5]; at 11.0 µM,-2%
same,growth inhibition,[5]; at 33.0 µM,1%
same,growth inhibition,[5]; [17],-2%
same,growth inhibition,[5]; at 50.0 µM,-21.9%
same,growth inhibition,[5]; at 100.0 µM,33%
same,growth inhibition,[6]; at 1.2 µM,0%
same,growth inhibition,[6]; at 3.7 µM,-1%
same,growth inhibition,[6]; at 11.0 µM,-2%
same,growth inhibition,[6]; at 33.0 µM,2%
same,growth inhibition,[6]; at 100.0 µM,17%
same,growth inhibition,[7]; [16],2%
same,growth inhibition,[7]; [17],20%
same,growth inhibition,[7]; at 50.0 µM,20.4%
same,growth inhibition,[8]; at 1.2 µM,2%
same,growth inhibition,[8]; at 3.7 µM,0%
same,growth inhibition,[8]; at 11.0 µM,4%
same,growth inhibition,[8]; at 33.0 µM,-6%
same,growth inhibition,[8]; at 100.0 µM,11%
same,growth inhibition,[9]; [16],16%
same,growth inhibition,[9]; [17],17%
same,growth inhibition,[9]; at 50.0 µM,-5.1%
same,growth inhibition,[10]; at 1.2 µM,-4%
same,growth inhibition,[10]; at 3.7 µM,-1%
same,growth inhibition,[10]; [16],-12%
same,growth inhibition,[10]; at 11.0 µM,-4%
same,growth inhibition,[10]; at 33.0 µM,-4%
same,growth inhibition,[10]; [17],33%
same,growth inhibition,[10]; at 50.0 µM,-1.35%
same,growth inhibition,[10]; at 100.0 µM,7%
same,growth inhibition,[11]; at 1.2 µM,0%
same,growth inhibition,[11]; at 3.7 µM,0%
same,growth inhibition,[11]; at 11.0 µM,1%
same,growth inhibition,[11]; at 33.0 µM,0%
same,growth inhibition,[11]; at 100.0 µM,20%
same,growth inhibition,[12]; at 1.2 µM,-2%
same,growth inhibition,[12]; at 3.7 µM,0%
same,growth inhibition,[12]; at 11.0 µM,1%
same,growth inhibition,[12]; at 33.0 µM,1%
same,growth inhibition,[12]; at 100.0 µM,48%
same,growth inhibition,[13]; at 1.2 µM,-1%
same,growth inhibition,[13]; at 3.7 µM,0%
same,growth inhibition,[13]; at 11.0 µM,0%
same,growth inhibition,[13]; at 33.0 µM,5%
same,growth inhibition,[13]; at 100.0 µM,43%
same,growth inhibition,[14]; [16],-1%
same,growth inhibition,[14]; [17],40%
same,growth inhibition,[14]; at 50.0 µM,46%
CCOC(=O)CC1(C(=O)OCC)c2[nH]c3ccccc3c2CCN1Cc1ccccc1 (stereo unspecified),growth inhibition,[1]; at 1.2 µM,-3%
same,growth inhibition,[1]; at 3.7 µM,-2%
same,growth inhibition,[1]; at 11.0 µM,-1%
same,growth inhibition,[1]; at 33.0 µM,-5%
same,growth inhibition,[1]; at 100.0 µM,42%
same,growth inhibition,[2]; at 1.2 µM,-7%
same,growth inhibition,[2]; at 3.7 µM,-7%
same,growth inhibition,[2]; at 11.0 µM,-11%
same,growth inhibition,[2]; at 33.0 µM,-9%
same,growth inhibition,[2]; at 100.0 µM,0%
same,growth inhibition,[3]; at 1.2 µM,-2%
same,growth inhibition,[3]; at 3.7 µM,-1%
same,growth inhibition,[3]; at 11.0 µM,1%
same,growth inhibition,[3]; at 33.0 µM,3%
same,growth inhibition,[3]; at 100.0 µM,50%
same,growth inhibition,[4]; at 1.2 µM,-2%
same,growth inhibition,[4]; at 3.7 µM,-2%
same,growth inhibition,[4]; [16],50%
same,growth inhibition,[4]; at 11.0 µM,5%
same,growth inhibition,[4]; at 33.0 µM,5%
same,growth inhibition,[4]; [17],50%
same,growth inhibition,[4]; at 50.0 µM,70.9% (active)
same,growth inhibition,[4]; at 100.0 µM,38%
same,growth inhibition,[5]; at 1.2 µM,-3%
same,growth inhibition,[5]; at 3.7 µM,-4%
same,growth inhibition,[5]; [16],13%
same,growth inhibition,[5]; at 11.0 µM,-5%
same,growth inhibition,[5]; at 33.0 µM,-2%
same,growth inhibition,[5]; [17],13%
same,growth inhibition,[5]; at 50.0 µM,61.2%
same,growth inhibition,[5]; at 100.0 µM,50%
same,growth inhibition,[6]; at 1.2 µM,1%
same,growth inhibition,[6]; at 3.7 µM,1%
same,growth inhibition,[6]; at 11.0 µM,1%
same,growth inhibition,[6]; at 33.0 µM,3%
same,growth inhibition,[6]; at 100.0 µM,33%
same,growth inhibition,[7]; [16],43%
same,growth inhibition,[7]; [17],43%
same,growth inhibition,[7]; at 50.0 µM,62%
same,growth inhibition,[8]; at 1.2 µM,-1%
same,growth inhibition,[8]; at 3.7 µM,2%
same,growth inhibition,[8]; at 11.0 µM,4%
same,growth inhibition,[8]; at 33.0 µM,12%
same,growth inhibition,[8]; at 100.0 µM,74% (active)
same,growth inhibition,[9]; [16],-4%
same,growth inhibition,[9]; [17],-4%
same,growth inhibition,[9]; at 50.0 µM,74% (active)
same,growth inhibition,[10]; at 1.2 µM,-3%
same,growth inhibition,[10]; at 3.7 µM,-7%
same,growth inhibition,[10]; [16],6%
same,growth inhibition,[10]; at 11.0 µM,8%
same,growth inhibition,[10]; at 33.0 µM,26%
same,growth inhibition,[10]; [17],6%
same,growth inhibition,[10]; at 50.0 µM,55.1%
same,growth inhibition,[10]; at 100.0 µM,37%
same,growth inhibition,[11]; at 1.2 µM,-1%
same,growth inhibition,[11]; at 3.7 µM,0%
same,growth inhibition,[11]; at 11.0 µM,0%
same,growth inhibition,[11]; at 33.0 µM,2%
same,growth inhibition,[11]; at 100.0 µM,45%
same,growth inhibition,[13]; at 1.2 µM,-4%
same,growth inhibition,[13]; at 3.7 µM,-7%
same,growth inhibition,[13]; at 11.0 µM,-5%
same,growth inhibition,[13]; at 33.0 µM,0%
same,growth inhibition,[13]; at 100.0 µM,40%
same,growth inhibition,[14]; [16],31%
same,growth inhibition,[14]; [17],31%
same,growth inhibition,[14]; at 50.0 µM,65.2%
same,growth inhibition,[15]; at 1.2 µM,-3%
same,growth inhibition,[15]; at 3.7 µM,-15%
same,growth inhibition,[15]; at 11.0 µM,8%
same,growth inhibition,[15]; at 33.0 µM,3%
same,growth inhibition,[15]; at 100.0 µM,35%
OC(CCNCc1ccccc1)c1ccc2ccccc2c1 (stereo unspecified),growth inhibition,[1]; at 1.2 µM,2%
same,growth inhibition,[1]; at 3.7 µM,33%
same,growth inhibition,[1]; at 11.0 µM,41%
same,growth inhibition,[1]; at 33.0 µM,60%
same,growth inhibition,[1]; at 100.0 µM,72% (active)
same,growth inhibition,[2]; at 1.2 µM,-5%
same,growth inhibition,[2]; at 3.7 µM,-12%
same,growth inhibition,[2]; at 11.0 µM,13%
same,growth inhibition,[2]; at 33.0 µM,27%
same,growth inhibition,[2]; at 100.0 µM,21%
same,growth inhibition,[3]; at 1.2 µM,14%
same,growth inhibition,[3]; at 3.7 µM,34%
same,growth inhibition,[3]; at 11.0 µM,63%
same,growth inhibition,[3]; at 33.0 µM,84% (active)
same,growth inhibition,[3]; at 100.0 µM,96% (active)
same,growth inhibition,[4]; at 1.2 µM,15%
same,growth inhibition,[4]; at 3.7 µM,44%
same,growth inhibition,[4]; [16],22%
same,growth inhibition,[4]; at 11.0 µM,72% (active)
same,growth inhibition,[4]; at 33.0 µM,92% (active)
same,growth inhibition,[4]; [17],88% (active)
same,growth inhibition,[4]; at 50.0 µM,75.5% (active)
same,growth inhibition,[4]; at 100.0 µM,94% (active)
same,growth inhibition,[5]; at 1.2 µM,-1%
same,growth inhibition,[5]; at 3.7 µM,10%
same,growth inhibition,[5]; [16],15%
same,growth inhibition,[5]; at 11.0 µM,22%
same,growth inhibition,[5]; at 33.0 µM,47%
same,growth inhibition,[5]; [17],76% (active)
same,growth inhibition,[5]; at 50.0 µM,37.9%
